Among the data in PubChem BioAssay (EPA / NIEHS) are outcome and AC50 values, retold here.

More than one record can exist for a structure, and the calls need not agree. Active and inactive are the calls of the source. The calls were made as follows: active = hit-call score of the fitted dose curve at least 0.9, where 1 is the maximum; inactive = score below 0.9.

The test can be described thus: ATG_GATA_CIS: Attagene CIS-FACTORIAL HepG2 Assay for human GATA Binding Protein (AID 2282944). The note with it: HepG2 GATA cis-element reporter, Attagene multiplex mRNA; actives raise or lower the signal. As to the method: ATG_CIS is a cell-based, multiplexed-readout assay that uses HepG2, a human liver cell line, with measurements taken at 24 hours after chemical dosing in a 24-well plate.ATG_GATA_CIS is one of 52 assay component(s) measured or calculated from the ATG_CIS assay. It is designed to make measurements of mRNA induction, a form of inducible reporter, as detected with fluorescence intensity signals by Reverse transcription polymerase chain reaction (RT-PCR) and Capillary electrophoresis technology.Data from the assay component ATG_GATA_CIS was analyzed into 1 assay endpoint. This assay endpoint, ATG_GATA_CIS, was analyzed with bidirectional fitting relative to DMSO as the negative control and baseline of activity. Using a type of inducible reporter, measures of mRNA for gain or loss-of-signal activity can be used to understand the reporter gene at the transcription factor-level as they relate to the gene GATA1. Furthermore, this assay endpoint can be referred to as a primary readout, because this assay has produced multiple assay endpoints where this one serves a reporter gene function. To generalize the intended target to other relatable targets, this assay endpoint is annotated to the dna binding intended target family, where the subfamily is GATA proteins.
Human liver HepG2 cells are transiently transfected with multiple reporter transcription units (MRTUs) in 6-well plates using FuGene 6 reagent (Roche; 3 ml FuGene/1 mg DNA). The MRTU constructs are regulated by a cis-regulating element (promoter). […] A major difference between the CIS and TRANS system is that in CIS activities of endogenous TFs are measured, whereas the TRANS assay evaluates changes in activities of exogenous, chimeric NR-Gal4 proteins. […] At the end of 24 hour incubation, total RNA was isolated using TriZol reagent (Invitrogen). The isolated RNA is then reverse-transcribed using oligo(dT) primer and Mo-MLV reverse transcriptase (Invitrogen) with DNAse I (Ambion) treatment for 30 min. The one-tenth of the produced cDNA was amplified by PCR using Taq DNA polymerase (Invitrogen) and two reporter sequence-specific primers. The PCR products were fluorescently labeled by primer extension with 6-arboxyfluorescein (6-FAM) 5'-labeled reporter sequence-specific primer (2 min at 95 C, 20 s at 68 C and 10 min at 72 C) and these products were digested with 5U of HpaI (New England Biolabs) for 2h at 37 C. The fragments were purified using Qiaquick PCR columns (Qiagen), analyzed on an ABI 3130xL genetic analyzer (Applied Biosystems) with peak positions identified by using a set of X-rhodamine (ROX)-labeled MapMarker1000 molecular weight standards (BioVentures). The raw capillary electrophoresis data was processed using Attagraph software (Attagene).
In the case of `O=C(OCCOCCOC(=O)c1ccccc1)c1ccccc1`, the compound was called inactive. For the compound `O=C(O)Cc1cc(I)c(Oc2cc(I)c(O)c(I)c2)c(I)c1`, the compound was classed as inactive and the AC50 was 115 µM (active). Regarding `N#C[C@@H]1CC(F)(F)CN1C(=O)CNC1CC2CCC(C1)N2c1ncccn1` (stereo not given in full), the call was inactive.

As for `CCCCCCCCCCCCN1CCCC1=O`, the compound was classed as inactive. Still for that read-out and setting: the result for `COC(=O)CCCCC(=O)OC` reads “inactive”. On the same count and under the same terms, the result for `CCCCC[C@H](O)CC(=O)CCc1ccc(O)c(OC)c1` reads “inactive”. The same measure, in the same setting: then `CCCCCCCC(=O)O`, with “inactive”. Regarding `CC(O)CO` (stereo not given), the compound was classed as inactive. On the same count and under the same terms, the result for `Cc1cc(C)c(O)c(C)c1` reads “inactive”; that for `COCC(C)O` (stereo not given), “inactive”; that for `NCC(F)(F)C(F)(F)C(F)(F)C(F)(F)C(F)(F)C(F)(F)C(F)(F)F`, “inactive”. Still for that read-out and setting: then `Cc1oc(-c2ccccc2)nc1CCOc1ccc(C[C@H](Nc2ccccc2C(=O)c2ccccc2)C(=O)O)cc1`, with “inactive”; and `NC(=O)N1C(=O)C(C(=O)c2cc(Cl)cs2)c2cc(F)c(Cl)cc21` (stereo not given), with “inactive”; and `CC(C)(C)c1cc(C(C)(C)C)c(O)c(C(C)(C)C)c1`, with “inactive”. The same measure, in the same setting: then `C[C@@H]1C[C@H]2[C@@H]3CCC4=CC(=O)C=C[C@]4(C)[C@@]3(F)[C@@H](O)C[C@]2(C)[C@@]1(O)C(=O)COP(=O)(O)O`, with “inactive”. As for `Cc1ccc(S(=O)(=O)O)c(C)c1`, the call was inactive.

For the compound `Oc1cccc(O)c1`, the call was inactive.

For the compound `CCCCC(CC)COC(=O)CCCCC(=O)OCc1ccccc1` (stereo not given), the compound was called inactive. Turning to `CCC(=C(c1ccc(O)cc1)c1ccc(OCCN(C)C)cc1)c1ccccc1`, the AC50 was 10.5 µM (active) and the result was inactive.

Turning to `CC(=O)CC(C)(C)O`, the result was inactive. The same measure, in the same setting: then `CCN(CC)CCNc1ccc(CNC=O)c2sc3ccc(OC)cc3c(=O)c12`, with “inactive”; and `COc1ccc([N+](=O)[O-])cc1N`, with “inactive”. Same read-out and setting: the result for `CC1=C(/C=C/C(C)=C/C=C/C(C)=C/C(=O)O)C(C)(C)CCC1` reads “inactive”; that for `O=[N+]([O-])c1ccc(O)cc1`, “inactive”; that for `CC(C)CCCCCCOC(=O)CCCCC(=O)OCCCCCCC(C)C`, “inactive”. Same read-out and setting: then `CC(C)(C)c1cccc(C(C)(C)C)c1O`, with “inactive”. Consider `Cc1cc(CCN2CCN(c3nsc4ccccc34)CC2)cc2c1NC(=O)CC2(C)C`, for which the outcome was inactive. Regarding `O=C1OC2(c3ccccc31)c1cc(Br)c(O)c(Br)c1Oc1c2cc(Br)c(O)c1Br`, the compound was classed as inactive.

As to `CCCCC(CC)COC(=O)CCCCC(=O)OCC(CC)CCCC` (stereo not given), the compound was called inactive.

As to `c1ccc2cc3c(ccc4ccccc43)cc2c1`, the compound was classed as inactive.

As to `CC(=O)NC1(c2cccc(F)c2)CCN(CC[C@@]2(c3ccc(Cl)c(Cl)c3)CN(c3ccccc3)C(=O)CO2)CC1`, the compound was called inactive. Same read-out and setting: then `CC[C@H](c1ccc(O)cc1)[C@@H](CC)c1ccc(O)cc1`, with “inactive”. Still for that read-out and setting: then `CCCCCCCCCCCCCC[N+](C)(C)C`, with “inactive”; and `CCCCCCCCC(=O)O`, with “inactive”; and `COCC(C)OCC(C)O` (stereo not given), with “inactive”. As to `OCCC(F)(F)C(F)(F)C(F)(F)C(F)(F)C(F)(F)C(F)(F)F`, the AC50 is 125 µM (active) and the result was inactive. Consider `O=C(/C=C/c1ccc(O)cc1)CC(=O)/C=C/c1ccc(O)cc1`, for which the compound was classed as inactive.

One may read the AC50 as the midpoint of the concentration-response curve, whichever way the signal moves.
